# M1 antagonist: antagonists of rat M1 muscarinic receptor; CHO-M1 cells, Fluo-4 calcium, ACh EC80 antagonist mode; active compounds read low; B-score at 10 µM; 3.4% of 64,000 active; AID 628, 2007;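 active = calcium fluorescence response, raw or row-and-column corrected B-score, differing from the plate sample mean either way at a set confidence level, mostly lower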
# D1 mod: D1 CRE-luciferase signal change, two-sided – cell-based, HEK293 D1, dopamine EC30, D1 allosteric modulator project, primary screen; dopamine EC30 potentiation; actives deviate in either direction; 5.9% of 58,000 active; D(1A) dopamine receptor (Homo sapiens), P21728; B-score at 10 µM;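 active = luminescence count or its row- and column-corrected plate score outside the 99.7% band of the plate's sample wells, on either side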
# DAT uptake mod: changed hDAT dopamine uptake under cocaine IC80, either direction, primary screen, cocaine antagonist project, cell-based, LLC-PK1 hDAT, [14C]-dopamine uptake, MLSMR | 1.3% of 110,000 active | LLC-PK1 hDAT cells, [14C]-dopamine uptake with cocaine IC80; actives deviate in either direction | AID 449768, 2010 | B-score at 10 µM;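 active = Z score or B-score, a plate-position-corrected score, falls beyond the plate's 99.7% confidence bounds, in either direction; inactive = both scores lie inside the 99.7% bounds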
# M1 ag: M1 muscarinic receptor agonists, primary screen, CHO-M1 cells, Fluo-4 calcium, agonist mode | Muscarinic acetylcholine receptor M1 | Fluo-4 calcium fluorescence; active compounds read high | B-score at 10 µM | 3% of 64,000 active;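 active = fluorescence rise, raw or as B-score row- and column-corrected plate score, outside the 99.7% band of its plate's samples, either direction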
# FXIa mix inh: FXIa protease inhibitors in compound pools, primary screen, biochemical, 10-compound mixtures. purified FXIa, fluorogenic substrate, pooled mixtures. 0.19% of 62,000 active. AID 680, 2007. inhibition, % at 5 µM;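 also: each value is inhibition by a whole ten-compound pool holding the compound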
# FXIIa inh mix: human factor XIIa inhibitors, primary screen, biochemical, pooled compound mixtures, fluorogenic substrate. Coagulation factor XII (Homo sapiens), P00748. purified FXIIa. inhibition, % at 5 µM. 0.2% of 62,000 active. AID 684, 2007
# Target sequence (P00748 20-372 limits assumed): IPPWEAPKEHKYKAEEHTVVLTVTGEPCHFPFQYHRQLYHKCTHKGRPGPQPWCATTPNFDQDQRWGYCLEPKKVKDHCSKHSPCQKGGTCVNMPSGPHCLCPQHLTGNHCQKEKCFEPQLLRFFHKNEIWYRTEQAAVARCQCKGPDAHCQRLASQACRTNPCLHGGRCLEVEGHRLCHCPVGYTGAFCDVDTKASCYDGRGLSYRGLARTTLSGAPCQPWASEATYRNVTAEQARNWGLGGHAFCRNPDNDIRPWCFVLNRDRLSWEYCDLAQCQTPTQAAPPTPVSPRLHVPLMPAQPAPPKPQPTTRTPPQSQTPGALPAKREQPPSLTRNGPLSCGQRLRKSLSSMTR
# Target sequence (P00748 373-615 limits assumed): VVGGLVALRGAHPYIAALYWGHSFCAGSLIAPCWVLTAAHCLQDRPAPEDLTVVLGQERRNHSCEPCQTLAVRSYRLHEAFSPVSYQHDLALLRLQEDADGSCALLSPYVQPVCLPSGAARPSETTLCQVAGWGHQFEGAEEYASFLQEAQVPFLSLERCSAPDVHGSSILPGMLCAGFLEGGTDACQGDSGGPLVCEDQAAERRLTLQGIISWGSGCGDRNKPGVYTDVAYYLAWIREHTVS
# D1 mod confirm: D1 receptor positive allosteric modulators, retest, confirmation, cell-based, HEK293 D1, CRE-luciferase, duplicate; 88% of 2,200 active; AID 642, 2007; shares compounds with D1 mod; luminescence at 10 µM; dopamine EC30 potentiation; active compounds read high;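 active = luminescence in either of two replicates above the same-plate mean plus 3 SD of the low-dose dopamine control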
# D1 ag no DA: D1 receptor agonism without dopamine, confirmation, mechanism study for D1 allosteric modulator project, cell-based, HEK293 D1, CRE-luciferase, secondary assay 1. shares compounds with D1 mod. luminescence, no dopamine; active compounds read high. luminescence at 10 µM. 0.8% of 1,900 active. AID 646, 2007; in the data active = luminescence above about 3900
# Isoprot counter: isoproterenol response counter-screen activity for D1 modulators; HEK293 D1 CRE-luciferase, isoproterenol EC30 counter-screen; AID 647; shares compounds with D1 mod; calls only at 10 µM; 63% of 2,200 active;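 active = luminescence in either replicate above plate mean of wells with a partly effective reference agonist dose plus 3 SD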;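 also: isoproterenol raises cAMP through native beta-adrenoceptor Gs so signal bypasses D1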
# Hits are given with their value; 0 = inactive; - = no result shown; + = active, no number. A selection: hits, their analogues and other compounds. The true share with any hit is near 7.4%. Rule as the data show it, unless noted: active = inhibition above about 20% (passing the limit was not always enough); inactive = the rest.
SMILES,M1 antagonist,D1 mod,DAT uptake mod,M1 ag,FXIa mix inh,FXIIa inh mix,D1 mod confirm,D1 ag no DA,Isoprot counter
COc1ccc(/C(O)=C2/C(=O)C(=O)N(CCN(C)C)C2c2ccc(C)cc2)cc1Cl (configuration not stated),0,0,0,0,0,0,-,-,-
CCCCNC(=O)CCCCCn1c(=O)[nH]c2cc(OC)c(OC)cc2c1=O,0,0,0,0,0,0,-,-,-
CCOC(=O)c1c(N)sc2c1CCCC2,0,5.2,0,0,0,0,15712,0,+
Cc1nc(SCCO)c2oc3ccccc3c2n1,0,7.3,0,0,0,0,10060,-,+
C=CCNc1sc(C(=O)C2CC2)c(N)c1C#N,0,19,0,0,-,-,26736,0,+
CCCc1nc2c(s1)CCc1onc(-c3ccc(OC)cc3)c1-2,-,-,0,-,-,-,-,-,-
COc1ccccc1/C=c1\sc2nc(-c3ccncc3)nn2c1=O,0,0,-,0,0,0,-,-,-
CCCn1c2c(c(O)c(C(=O)NC)c1=O)CCCC2,0,4.6,0,0,0,0,9448,0,0
CC(=O)Nc1ccc(NC(=O)C(F)(F)F)cc1,-,-,0,-,-,-,-,-,-
O=C(NCc1ccc2c(c1)OCO2)C1CCC(CNc2c(N3CCCC3)c(=O)c2=O)CC1 (configuration not stated),0,2.3,-,0,0,0,0,0,0
CCOc1ccc(C(=O)N2CCCC2)cc1OC,0,0,0,0,0,0,-,-,-
c1coc(-c2nn3c(-c4ccco4)nnc3s2)c1,0,2.82,-,0,0,0,12468,0,+
COc1ccc(N2CC(C(=O)Nc3cc(C)on3)CC2=O)cc1 (configuration not stated),-,-,0,-,-,-,-,-,-
Cc1cc(C(F)(F)F)nn1CC(=O)NNC(=S)Nc1ccc(F)cc1,-,-,0,-,-,-,-,-,-
O=C(CSc1nc2ccccc2s1)NC(=O)NCc1ccco1,0,5.9,0,0,0,0,8872,0,0
CC(C)(C)Nc1nc(NC(C)(C)C)nc(-n2ccnc2)n1,0,5.7,0,0,0,0,17956,0,+
COc1ccc(-c2coc3cc(O)cc(O)c3c2=O)cc1,0,6.2,0,0,0,0,9820,0,0
COc1cc(CN(C(=O)c2ccco2)c2ccc(C)cc2)ccc1O,0,9.5,0,0,0,0,13744,0,+
Cc1ccc(-c2nnc3n2N=C(c2ccccc2)CS3)cc1,0,8.3,0,0,0,0,21908,0,+
COc1cc(C2C(C#N)=C(N)Oc3cc(O)ccc32)cc2c1OCO2 (configuration not stated),0,4.11,0,0,0,0,11740,0,+
O=S(=O)(c1ccc(F)cc1)N1CCCC(CO)C1 (configuration not stated),0,-,-,0,0,0,-,-,-
CCc1nc2cc(Cl)c(Cl)cc2[nH]1,0,0,0,0,0,0,-,-,-
Nc1c(C(=O)NC2CC2)c2nc3ccccc3nc2n1-c1ccc2c(c1)OCO2,0,0,0,0,0,0,-,-,-
Cc1ccc(S(=O)(=O)N2CCN(C(=O)c3cc4c(C)nn(-c5ccccc5)c4s3)CC2)cc1,-,-,0,-,-,-,-,-,-
COC(=O)C1=[N+]([O-])OC(C(=O)OC)C1c1c[nH]c2ccccc12 (configuration not stated),0,4.2,0,0,0,0,0,0,0
COc1ccc2c(C)c(C(=O)NCC(C)O)oc2c1OC (configuration not stated),0,7.5,0,0,0,0,11688,0,+
CCOc1ccccc1NC(=O)CSc1ccccc1,0,0,0,0,0,0,-,-,-
